Only some compounds are listed: those with a hit (about 2.9% of all), similar ones and a draw of the others.
p53null 32C kill: kills p53 null cells at the permissive temperature; H1299-neo p53 null cells, ATP luminescence, 24 h, 32C; Potency, µM (series often up to 46.1 µM), most hits filed as cytotoxic; 55,000 compounds, 0.62% hits; AID 903; further: nearly all actives have a fitted effect of over 55% in size
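We seeded p53-null H1299-neo cells, incubated them overnight at 37C, and added compounds across a range up to 46 uM. After 24 hours at 32C, ATP reagent was applied for 20 min at room temperature and luminescence recorded.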
DRV1 agonist: agonists of human resolvin D1 receptor DRV1 (GPR32) | O75388 | CHO-K1 GPR32 beta-arrestin PathHunter luminescence, 90 min; zero percent set by DMSO-only wells | activation, % at 76.9 µM | 48,000 compounds, 2.5% hits | AID 1346428;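 active means activation of at least 60% and not above a set upper limit, about 1 call in 100 departs from these limits; inconclusive means activation of 40% to 60%, or above that upper limit; inactive means activation under 40%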
Target sequence (O75388 whole entry, looked up): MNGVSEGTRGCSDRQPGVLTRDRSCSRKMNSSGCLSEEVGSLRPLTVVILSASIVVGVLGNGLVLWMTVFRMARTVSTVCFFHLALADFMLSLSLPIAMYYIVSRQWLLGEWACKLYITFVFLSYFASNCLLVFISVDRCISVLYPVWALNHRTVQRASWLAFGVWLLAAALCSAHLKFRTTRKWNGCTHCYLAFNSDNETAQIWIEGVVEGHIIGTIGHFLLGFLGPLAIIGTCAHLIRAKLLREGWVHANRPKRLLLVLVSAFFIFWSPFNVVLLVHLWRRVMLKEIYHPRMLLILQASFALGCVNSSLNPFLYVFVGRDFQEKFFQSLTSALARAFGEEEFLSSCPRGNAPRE
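Cells are plated overnight, treated with compounds in DMSO for 90 minutes at 37 °C, and developed with PathHunter detection reagent for 1 hour before luminescence is read; signal reflects beta-arrestin binding to GPR32 in engineered CHO-K1 cells.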
p53null 39C tox: selectivity test: cytotoxicity in p53 null cells, nonpermissive temperature; 55,000 compounds, 0.97% hits; Potency, µM (titrated, usually from 46.1 µM), most hits filed as cytotoxic; H1299 p53-null (neo) cells, 39C, ATPlite viability, 24 h; further: nearly all actives have a fitted effect of over 50% in size
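H1299 lung cancer cells, p53-null (H1299-neo) or expressing p53 A138V (H1299-p53A138V), were plated overnight at 37C, then exposed to compounds at up to 46 uM for 24 hr at 39C. Viability was read by ATP-based luminescence.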
FH mod: Identification of activators of human fumarate hydratase by quantitative high-throughput screening. Fumarate hydratase, mitochondrial (Homo sapiens), P07954. FH coupled MDH/diaphorase resazurin fluorescence, 15 min. Potency, µM (series often up to 79.9 µM), usual class: inhibitors. 54,000 compounds, 0.22% hits. AID 1347055, 2019; further: the screen sought activators but most active calls are inhibition curves; nearly all actives have a fitted effect of over 45% in size
Of the large screens only hits and unclear results are named; the others gave an inactive call; ! = not active in a repeat; [ ] = another dose, or the depositor's remark. Unless noted, the call rests on the fitted dose curve; in most records, active means well fitted curve in the direction sought with a large enough effect; inconclusive means small, poorly fitted or top-dose-only effect, or another doubt; inactive means no such curve, though single readings can be large; an effect the other way counts as inactive or inconclusive.

COc1ccc(C(=O)Nc2cccc(-c3cn4ccsc4n3)c2)cc1OC	p53null 32C kill inconclusive, p53null 39C tox 13µM
CC(=O)OCC1=CCC2C(C)(C)CCCC2(C)C12CCC(C)(CC(=O)O)O2 (stereo unspecified)	none (no result: p53null 32C kill, DRV1 agonist, p53null 39C tox)
Cc1cccc(-n2ncc3c(NC4CCCC4)ncnc32)c1	p53null 32C kill 13µM, DRV1 agonist 114
COc1cccc(CNc2nccn(-c3cc(C)cc(C)c3)c2=O)c1	DRV1 agonist 63
CS(=O)(=O)Nc1ccc(-c2nc3ccccc3s2)cc1	p53null 32C kill 4µM, DRV1 agonist 100, p53null 39C tox 1.6µM
CCOc1ccc(S(=O)(=O)NCCc2c(C)[nH]c3c(Cl)cccc23)cc1C	FH mod inconclusive
c1ccc(-n2ncc3c(NC4CCCC4)ncnc32)cc1	p53null 32C kill 16µM, p53null 39C tox inconclusive
COc1cc(N(C)CCN(C)C)c(N)cc1Nc1nccc(-c2cn(C)c3ccccc23)n1	none (no result: p53null 32C kill, DRV1 agonist, p53null 39C tox)
COc1ccc(-c2nc3scc(CCNC(=O)c4cccc(Br)c4)n3n2)cc1	DRV1 agonist 71
CCOc1ccc(NC(=O)CC2Nc3cccc4cccc(c34)NC2=O)cc1 (stereo unspecified)	DRV1 agonist 83
COCCCNc1ncnc2c1cnn2-c1ccc(F)cc1	p53null 32C kill inconclusive
Nc1ncnc2c1ncn2[C@H]1CCCO1	none (no result: p53null 32C kill, DRV1 agonist, p53null 39C tox)
Cc1ccc(Cl)cc1N1CCN(S(=O)(=O)c2ccc3c(c2)C(C(C)C)C(=O)N3)CC1 (stereo unspecified)	DRV1 agonist inconclusive
CCOC(=O)N1CCc2c(sc(NCc3sccc3C)c2C(=O)Nc2ccccc2OCC)C1	DRV1 agonist 62.6
Cc1ccc(CS(=O)(=O)c2ncc(Cl)c(C(=O)Nc3nc4ccc(F)cc4s3)n2)cc1	DRV1 agonist 80, p53null 39C tox inconclusive
CCOc1ccc(Cn2c(CNS(=O)(=O)c3cccc(Cl)c3)nc3cccnc32)cc1	none
CCCNC(=O)c1ccc2c(c1)nc1n2CCCCC1	p53null 32C kill 13µM, p53null 39C tox 10µM
Cc1cccc(Nc2nnc(-c3ccc(C)c(S(=O)(=O)N4CCN(C)CC4)c3)c3ccccc23)c1	p53null 39C tox 10µM
Nc1ccc2nc(-c3ccc(O)cc3)sc2c1	p53null 32C kill 2.5µM, p53null 39C tox 1.3µM
C[C@@H](NC(=O)c1cc(C(=O)N[C@@H](Cc2ccccc2)[C@H](O)CNC2CC2)cc(N(C)S(C)(=O)=O)c1)c1ccccc1	none (no result: p53null 32C kill, DRV1 agonist, p53null 39C tox)
Cc1cccc(N2CCN(C(=O)CCNS(=O)(=O)c3ccc4c(c3)CCN4C(=O)C3CC3)CC2C)c1 (stereo unspecified)	DRV1 agonist inconclusive
CCCCN1C(C(=O)c2ccccc2)=C(OC(=O)CC)c2ccccc2S1(=O)=O	p53null 32C kill 13µM, p53null 39C tox inconclusive
CCN(CC)CCNC(=O)c1ccc2c(=O)n3nc(Nc4cccc(Cl)c4C)sc3nc2c1	p53null 32C kill inconclusive, p53null 39C tox 20µM
COc1ccc2nc(NC(=O)c3nc(S(=O)(=O)Cc4ccc(C)cc4)ncc3Cl)sc2c1	p53null 39C tox inconclusive
O=C(NCCc1csc2nc(-c3ccc(F)cc3)nn12)c1cccc(C(F)(F)F)c1	none
Cc1cccc(-c2nc3nc(C)cc(N4CCN(c5ccccc5)CC4)n3n2)c1	none
Cc1cccc(C(=O)NCCc2sc(-c3ccccc3)nc2C)c1	DRV1 agonist 78
CCOc1ccccc1NC(=O)CSc1nc2ccccc2nc1Cc1ccc(C)cc1	DRV1 agonist 71, FH mod inconclusive
COc1ccc(C(=O)Nc2ccc(-c3nc4cc(C)ccc4o3)c(O)c2)cc1	none
CN[C@@H]1[C@@H](O)[C@@H](O[C@@H]2[C@@H](O)[C@H](O[C@H]3O[C@@H]([C@@H](C)NC)CC[C@H]3N)[C@@H](N)C[C@H]2N)OC[C@]1(C)O	none (no result: p53null 32C kill, DRV1 agonist, p53null 39C tox)
Cc1ccc(NC(=O)c2nnn(Cc3cccc(C(F)(F)F)c3)c2N)c(C)c1	DRV1 agonist 93
CSc1ccc(/C=C/c2nc3ccccc3n2S(=O)(=O)c2ccc(F)c(C)c2)cc1	p53null 32C kill 7.94µM, p53null 39C tox 10µM
Cc1ccc(CNc2nccn(-c3cc(C)cc(C)c3)c2=O)cc1	none
Cc1[nH]c2ccccc2c1C1(O)C(=O)N(Cc2ccc(Cl)cc2)c2ccccc21 (stereo unspecified)	p53null 39C tox inconclusive, FH mod inconclusive
Cc1c(NC(=O)OCC2COCCN2)cn2ncnc(Nc3ccc4c(cnn4Cc4cccc(F)c4)c3)c12 (stereo unspecified)	none (no result: p53null 32C kill, DRV1 agonist, p53null 39C tox)
COc1ccc(-n2nc3c(N4CCCC(C(=O)NCc5ccc(C)cc5)C4)nnc(C)c3c2C)cc1 (stereo unspecified)	p53null 32C kill inconclusive, DRV1 agonist 111
CCNC(=O)C1CCN(c2nnc(C)c3c(C)n(-c4ccc(OC)cc4)nc23)CC1	none
Cc1cccc(CN2CCN(CC(=O)NCCc3ccc(Cl)cc3)C2=O)c1	DRV1 agonist 75
O=C(CSc1nnc(NC(=O)NC2CCCCC2)s1)Nc1ccccc1F	p53null 32C kill 10µM, p53null 39C tox inconclusive
C[C@H]1CC[C@@]2(OC1)O[C@H]1CC3[C@@H]4CC[C@@H]5C[C@@H](O[C@@H]6O[C@H](CO)[C@@H](O[C@@H]7O[C@@H](C)[C@H](O)[C@@H](O)[C@H]7O)[C@H](O)[C@H]6O[C@@H]6O[C@H](CO)[C@@H](O)[C@H](O)[C@H]6O)CC[C@]5(C)C4CC[C@]3(C)[C@H]1[C@@H]2C (stereo partly specified)	none (no result: p53null 32C kill, DRV1 agonist, p53null 39C tox)
O=c1c(O)c(-c2ccc(O)c(O)c2)oc2cc(O)ccc12	FH mod 27µM![activator] (no result: p53null 32C kill, DRV1 agonist, p53null 39C tox)
Cc1ccc(CSc2ncc(Cl)c(C(=O)Nc3nc4ccc(C)cc4s3)n2)cc1	none
Cc1ccccc1CSc1cn(CCNC(=O)c2cccs2)c2ccccc12	none (no result: p53null 32C kill, p53null 39C tox)
CCCC(CCC)C(=O)Nc1ccn([C@@H]2O[C@H](CO)[C@@H](O)C2(F)F)c(=O)n1	none (no result: p53null 32C kill, DRV1 agonist, p53null 39C tox)
NS(=O)(=O)OC[C@@H]1C[C@@H](n2ccc3c(N[C@H]4CCc5ccccc54)ncnc32)C[C@@H]1O	none (no result: p53null 32C kill, DRV1 agonist, p53null 39C tox)
COc1cc(NS(=O)(=O)c2ccc3[nH]c4c(c3c2)CCCC4)cc(OC)c1OC	DRV1 agonist 82.2, p53null 39C tox inconclusive, FH mod inconclusive
COc1ccc(C(=O)NCCc2sc(-c3cccc(F)c3)nc2C)cc1	p53null 32C kill inconclusive, DRV1 agonist 67
C=C(CO[C@@H]1O[C@H](CO[C@@H]2OC[C@](O)(CO)[C@H]2O)[C@@H](O)[C@H](O)[C@H]1O)C1Cc2cc(C(C)=O)ccc2O1 (stereo partly specified)	none (no result: p53null 32C kill, DRV1 agonist, p53null 39C tox)
COC(=O)N1CCC(n2ncc3c(N4CCOCC4)nc(-c4ccc(NC(=O)NC5CC5)cc4)nc32)CC1	none (no result: p53null 32C kill, DRV1 agonist, p53null 39C tox)
CC1OC(OC2CCC3(C)C(CCC4(C)C3C=CC35OCC6(CCC(C)(C)CC63)CCC45C)C2(C)CO)C(OC2OC(CO)C(O)C(O)C2O)C(O)C1OC1OC(CO)C(O)C(O)C1O (stereo unspecified)	none (no result: p53null 32C kill, DRV1 agonist, p53null 39C tox)
CCCCNc1c(C(=O)OCC)c(C)nc2c1cnn2CC	DRV1 agonist 75.5! (no result: p53null 32C kill, p53null 39C tox)
CCN(CC)c1nc(-c2ccc(C(C)(C)C)cc2)nc2ccccc12	p53null 32C kill inconclusive, p53null 39C tox inconclusive
CC1(C)CC[C@]2(C(=O)O[C@@H]3O[C@H](CO)[C@@H](O)[C@H](O)[C@H]3O)CC[C@]3(C)C(=CCC4[C@@]5(C)CC[C@H](OC6OC(C(=O)O)C(OC7OC(CO)C(O)C(O)C7O)C(O)C6O)C(C)(C)C5CC[C@]43C)C2C1 (stereo partly specified)	none (no result: p53null 32C kill, DRV1 agonist, p53null 39C tox)
COc1ccc(NS(=O)(=O)c2ccc(NS(=O)(=O)c3ccc4c(c3)OCCO4)cc2)cc1	DRV1 agonist 68
Cc1cc(CN2CCN(c3cccc(C)c3C)CC2)cs1	p53null 39C tox inconclusive

Screening data as filed in PubChem.
